SARS PLpro yeast = qHTS of Yeast-based Assay for SARS-CoV PLP; S. cerevisiae expressing SARS-CoV PLpro, growth rescue; Potency, µM (highest dose often 32.9 µM), without a hit: at the highest dose activity, positive = growth rescue, usual class: activators; 0.19% of 330,000 active; AID 485353, 2010; calls by dose curve; note: 0% is about no effect; nearly all actives have a fitted effect of over 55% in size
NS1 function inh = qHTS Assay for Inhibitors of Influenza NS1 Protein Function; Potency, µM (doses to about 46.1 µM), without a hit: at the highest dose activity, positive = more growth; 0.4% of 270,000 active; AID 2326, 2010; calls by dose curve; note: actives are rising curves; nearly all actives have a fitted effect of over 50% in size
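A cell-based growth assay was used: compounds that relieve NS1-induced slow growth of budding yeast raise OD600. Assay medium was yeast nitrogen base with ammonium sulphate and -URA supplement, pH 6.0, with 2% galactose.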
LmPK inhibitor = qHTS Assay for Inhibitors of Leishmania Mexicana Pyruvate Kinase (LmPK); purified LmPK, Kinase-Glo ATP luminescence, 1 h; Potency, µM (highest dose often 57.5 µM), without a hit: at the top dose activity change, negative = inhibition, most hits filed as inhibitors; 0.37% of 290,000 active; note: % is set by controls: 0 for no effect and ±100 for the full control effect
Target sequence (Q27686 whole entry, looked up): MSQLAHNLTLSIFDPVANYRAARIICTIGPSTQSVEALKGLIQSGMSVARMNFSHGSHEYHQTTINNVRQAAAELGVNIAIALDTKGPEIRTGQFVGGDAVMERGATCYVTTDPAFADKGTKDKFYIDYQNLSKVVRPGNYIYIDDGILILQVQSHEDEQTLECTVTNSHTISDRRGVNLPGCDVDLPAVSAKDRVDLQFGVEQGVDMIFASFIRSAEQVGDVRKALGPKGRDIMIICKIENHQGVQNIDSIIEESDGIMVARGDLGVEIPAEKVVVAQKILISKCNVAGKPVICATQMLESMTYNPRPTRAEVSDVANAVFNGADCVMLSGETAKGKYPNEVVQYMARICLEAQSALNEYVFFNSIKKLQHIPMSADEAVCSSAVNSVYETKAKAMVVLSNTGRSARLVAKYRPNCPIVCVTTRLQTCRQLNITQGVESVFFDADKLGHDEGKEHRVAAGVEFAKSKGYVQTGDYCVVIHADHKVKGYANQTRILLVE
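Purified LmPK (0.1 nM) converted ADP (0.1 mM) to ATP with PEP (0.5 mM) in imidazole buffer pH 7.2 with KCl and MgCl2, 1 h at room temperature. ATP was read by Kinase-Glo luminescence; data normalized to uninhibited and no-enzyme controls.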
RE007 growth inh = qHTS Assay for Inhibitors of the HIV-1 protein Vpr. S. pombe RE007 Vpr strain, BacTiter-Glo ATP luminescence, 24 h. Potency, µM (series often up to 92.2 µM), for the others: at the top dose activity change, negative = less growth, hits mostly inhibitors. 0.21% of 360,000 active. AID 651644, 2012; active = well fitted falling curve with a large enough effect; inconclusive = small, poorly fitted or top-dose-only effect; inactive = no such curve, though single readings can be large or run the other way; note: % is set by controls: 0 for no effect and ±100 for the full control effect; nearly all actives have a fitted effect of over 50% in size
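Fission yeast RE007 carrying one integrated HIV-1 vpr copy, seeded at OD 0.01 in PMG+AL medium with 23 nL pinned compound. Grown 24 h at 30 degrees; viability read by BacTiter-Glo luminescence after 5 min.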
Sm TGR block = qHTS Assay for the Inhibitors of Schistosoma Mansoni Peroxiredoxins. 3% of 360,000 active. Potency, µM (titrated, usually from 114 µM), inactives show top-dose activity change, negative = inhibition, most hits filed as inhibitors. AID 485364, 2010. Schistosoma mansoni thioredoxin glutathione reductase (TGR), Q962Y6. purified TGR, DTNB reduction, TNB absorbance 405 nm; note: % is set by controls: 0 for no effect and ±100 for the full control effect; nearly all actives have a fitted effect of over 60% in size
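Kinetic colorimetric format: TGR-catalysed, NADPH-driven DTNB reduction monitored via TNB absorbance. Enzyme dispensed at 20 nM; compound exposure 15 min at room temperature before reaction start.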
TbPYK inhibitor = qHTS of Trypanosoma Brucei Inhibitors; Potency, µM (series often up to 76.8 µM), inactives show at the highest dose activity, negative = inhibition, most hits filed as inhibitors; 0.12% of 410,000 active; pyruvate kinase (Trypanosoma brucei), Q57TT1; AID 624173, 2012; TbPYK enzyme, Kinase-Glo Plus ATP luminescence, 45 min; note: % is set by controls: 0 for no effect and ±100 for the full control effect; nearly all actives have a fitted effect of over 50% in size
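Activity of T. brucei pyruvate kinase was followed by Kinase-Glo Plus luminescence after the enzyme reacted 45 min at room temperature with 130 uM ADP (final) and substrate. Test compounds were added before ADP at multiple concentrations.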
Active calls of the source: *; ? = inconclusive; . = not tested or not shown; [ ] = remark or other dose. Rows were chosen to be rich in hits. Some 3.3% of all compounds tested hit in one or more screens of this group. Unless noted, calls come from the whole dose curve; as a rule, active = well fitted curve in the direction sought with a large enough effect; inconclusive = small, poorly fitted or top-dose-only effect, or another doubt; inactive = no such curve, though single readings can be large; an effect the other way counts as inactive or inconclusive. Potency is the fitted concentration of half-maximal effect.

SMILES	SARS PLpro yeast	NS1 function inh	LmPK inhibitor	RE007 growth inh	Sm TGR block	TbPYK inhibitor
O=C(/C=C/c1ccco1)Nc1nc(-c2ccccc2)cs1	-59%	-1%	-3%	-25%	-27%	-1%
CSc1nc(C)cc(C)c1C(N)=O	1%	2%	1%	-1%	-13%	2%
CCCc1nc2ccccc2c(=O)n1/N=C/c1c(C)[nH]n(-c2ccc(C)cc2)c1=O	1%	-65%	?	16µM*	-10%	-6%
FC(F)(F)c1ccc(C2[C@H]3CN(Cc4ccc(-c5ccccc5)cc4)[C@H](c4ccccc4)C34CC2(c2ccccc2)C4)cc1 (stereo partly specified)	-2%	9%	-1%	-13%	50µM*	4%
COc1ccc(Cl)cc1NCc1nnc2n1CCCCC2	.	.	.	.	15%	1%
Cc1ccc(CN(C(=O)COc2cccc([N+](=O)[O-])c2)c2ccccn2)o1	.	.	.	.	50µM*	-16%
COc1cc(OC)c(OC)cc1CNCc1ccc2c(c1)OCO2	-1%	1%	-10%	-18%	45µM*	18%
CN1C(=O)SC(Nc2ccc(F)cc2)C1=O (stereo unspecified)	-4%	-52%	-1%	-20%	-7%	0%
O=C(N/C=C/c1ccco1)OCc1ccccc1	-1%	.	-2%	-22%	45µM*	-20%
CSc1ncc(/C=C2/C(=O)NC(=O)N(C)C2=O)cn1	4%	11%	8%	-4%	1.4µM*	?
COc1ccc(N2C(=O)C(Cl)=C(Nc3ccccc3O)C2=O)cc1	-31%	-97%	4%	-9%	40µM*	-13%
COc1ccc(N(C(=O)CCl)C(C(=O)NCCc2ccccc2)c2cccs2)cc1Cl (stereo unspecified)	-54%	-18%	6%	-24%	10µM*	-8%
COc1ccccc1/C=N/Nc1nncc2ccccc12	3%	0%	-6%	-8%	2%	-8%
COc1ccc(C(=O)NC(=S)Nc2cccnc2)cc1[N+](=O)[O-]	-1%	.	3%	41%	16µM*	-8%
Cc1cc(Cl)ccc1-n1c(-c2cccnc2)n[nH]c1=S	-1%	-3%	8.9µM*	12%	10%	14µM*
CS(=O)(=O)c1ncc(Cl)c(C(=O)Nc2ccc(N3CCOCC3)cc2)n1	26%	-14%	3%	-16%	16µM*	-4%
COc1ccc(-c2nc(CS(=O)CC(=O)NCc3ccc(F)cc3)c(C)o2)cc1OC (stereo unspecified)	.	.	.	.	?	-1%
COc1cc(C2Nc3cccc4cccc(c34)N2)cc(OC)c1OC(C)=O	3%	0%	-1%	-25%	8.9µM*	-15%
C=CCn1c(SCC(=O)NCCOC)nc2scc(-c3ccco3)c2c1=O	-1%	2%	2%	-1%	18µM*	-9%
CC(=O)N1CCc2cc(S(=O)(=O)CCC(=O)NCc3ccc(C)o3)ccc21	-3%	13%	1%	-2%	11µM*	-25%
COc1cc(OC)cc(C(=O)N2CC(=O)Nc3ccc(Cl)cc3C2c2ccccc2)c1 (stereo unspecified)	.	.	.	.	5%	-9%
O=C(NC(=S)Nc1ccccc1Br)c1ccc2c(c1)OCO2	0%	9%	6%	2%	14µM*	2%
Cc1ccccc1N1CCN(Cc2ccc([N+](=O)[O-])o2)CC1	-5%	-5%	-1%	-22%	35µM*	-8%
COCCn1c2c([n+](Cc3cnccn3)c1C)C(=O)c1ccccc1C2=O	.	.	.	.	.	0%
O=C(/C=C/c1ccccc1[N+](=O)[O-])c1ccccc1Br	-5%	-85%	-2%	28µM*	-20%	5%
SMILES	SARS PLpro yeast	NS1 function inh	LmPK inhibitor	RE007 growth inh	Sm TGR block	TbPYK inhibitor
O=C(N/N=C/c1cc(Br)c(O)c(Br)c1)c1cccnc1	1%	-2%	4%	13%	89µM*	5%
CC(C)(C)c1cc(CCC(=O)NN)cc(C(C)(C)C)c1O	2%	.	2%	-3%	-5%	-2%
CCC(C)NC(=O)CSc1nc2cc3c(cc2c(=O)n1CCCC(=O)NCCc1ccc(OC)c(OC)c1)OCO3 (stereo unspecified)	.	.	.	.	1%	-4%
O=C(Oc1ccc(S(=O)(=O)F)cc1F)c1ccccc1Cl	.	-16%	.	.	.	.
COc1ccccc1-n1c(CNC(=O)c2cccc([N+](=O)[O-])c2C)n[nH]c1=S	-4%	.	1%	9%	1%	7.9µM*
Cc1cc(C(C)C)n2c(nc3ccccc32)c1C#N	-1%	1%	10%	.	8%	.
CC[N+](CC)(CC)CCOC(=O)C(C1CCCC1)C1CCCC1	.	.	.	.	.	-2%
CN1CCN(c2nc3c(c(=O)n(C)c(=O)n3C)n2C)CC1	.	0%	.	.	.	.
CCC(=O)N(CC)C1=C(O)c2ccccc2C(=O)C1=O	-32%	-146%	25µM*	?	0.28µM*	?
Cc1cc(/C=C2\C(=N)N3N=C(c4ccco4)SC3=NC2=O)c(C)n1Cc1ccccc1	0%	13%	-1%	-15%	?	-1%
O=C(c1nc2n(n1)C(c1ccc(Cl)cc1)C=C(c1ccccc1)N2)N1CCOCC1 (stereo unspecified)	0%	-13%	8%	-8%	10µM*	-2%
CC(C)NC1=C(Cl)C(=O)c2ccccc2C1=O	24%	-85%	-8%	?	28µM*	-5%
CCCCc1nc2c(c3c1C[C@H](C)OC3)CN(C(=O)NCc1ccco1)CC2	.	.	5%[11.5 µM]	.	.	.
Cc1ccc(N2NC(=O)/C(=C/c3ccc(-c4ccc(Cl)c(C(=O)O)c4)o3)C2=O)cc1C	0%	5%	1%	-2%	-2%	-20%
COc1cc(C2C(C#N)=C(N)N(c3cccnc3)C3=C2C(=O)CCC3)ccc1O (stereo unspecified)	-6%	21%	12%	3%	0%	-19%
O=C(CN1CCCN(Cc2ccccc2Cl)S1(=O)=O)NCc1ccccc1	.	.	.	.	7%	3%[15.4 µM]
COc1ccc(CC(=O)NCC(c2cccs2)S(=O)(=O)c2ccc(Cl)cc2)cc1 (stereo unspecified)	.	.	.	.	11µM*	-3%
O=C1C=CC(=Nc2ccc3c(c2)C(=O)c2ccccc2-3)O1	.	.	.	?	.	-29%
COc1ccc(C(C)=O)cc1COc1ccc(-n2cnnn2)cc1	5%	-53%	2%	-10%	20µM*	4%
O=C(O)Cc1[nH]cnc1C(=O)O	.	4%	.	.	.	.
C=CCOC(=O)/C=C/C(=O)NC(N)=O	-2%	9%	9%	.	1.3µM*	-18%
Cc1ccc(CN2CCN(/N=C/c3ccc(O)c(O)c3)CC2)cc1	12%	25%	-27%	-8%	32µM*	?
